One assay deals with Plasmodium falciparum. Kind of assay: GSK_TCMDC: Inhibition of Plasmodium falciparum Dd2 in whole red blood cells, using parasite LDH activity as an index of growth. Test compounds present at 2uM. Type of assay: functional.
In turn, `CCCNCc1ccc(-c2ccc(CN(Cc3cccs3)C(=O)C3CCN(C)CC3)cc2)nc1.O=C(O)C(F)(F)F` gave an Inhibition of 35%.

Compound `CN(c1ccc(NC(=O)Nc2cc(C(F)(F)F)ccc2F)cc1)c1ccnc(NCCN2CCOCC2)n1.O=C(O)C(F)(F)F` came in with an Inhibition of 73%.

In the case of `CCCC(CNC(=O)c1cc2c(Cl)cc(Cl)cc2[nH]1)CNc1cc(=O)c2ccccc2[nH]1.O=C(O)C(F)(F)F` (stereo not given), the Inhibition is given as 94%.

`CN(Cc1cccc(F)c1)C1CCCN(c2cc(NC(=O)c3ccccc3)ccn2)C1.O=C(O)C(F)(F)F` (stereo not given) showed an Inhibition of 50%.

`Oc1ccc(Cl)cc1Nc1nc(C(F)(F)F)nc2ccccc12` showed an Inhibition of 63%.

In the case of `COc1ccc(-c2nnc(Sc3ccc(C#N)c([N+](=O)[O-])c3)n2CC(C)C)cc1`, the Inhibition came to 78%.

Turning to `CN1CCC(N2CCN(Cc3cccc(-c4cccc(-c5nc6ccccc6[nH]5)c4)c3)CC2)CC1.O=C(O)C(F)(F)F`, the Inhibition is 100%.

Compound `COc1ccc(NC(=O)/C=C/c2ccc(Cl)c(Cl)c2)cc1N1CCN(C)CC1` displayed an Inhibition of 20%.

As for `CCCCC(CC)NC(=O)[C@H]1CNCCN1C(=O)CCCc1ccccc1.O=C(O)C(F)(F)F` (stereo not given in full), the Inhibition is on record as 0%.

With `CC(C)C[C@@H](NC(=O)NC1CCC(CCN2C3CCC2CC(OC(=O)C(CO)c2ccccc2)C3)CC1)C(O)(c1ccccc1)c1ccccc1` (stereo not given in full), the Inhibition is listed as 71%.

`O=C(/C=C/c1ccc(Cl)c(Cl)c1)NC1CCC(CN2CCC(Cc3cc4ccccc4[nH]3)CC2)CC1` (stereo not given) registered an Inhibition of 74%.

In turn, `O=C(Nc1ccc(OC2CCN(Cc3ccsc3)C2)c(Cl)c1)c1ccco1.O=C(O)C(F)(F)F` (stereo not given) returned an Inhibition of 96%.

`COc1ccc2ncc(F)c(CCN3CC(O)C(CNCc4ccc5oc(=O)ccc5c4)C3)c2n1.Cl` (stereo not given): the Inhibition was found to be 6%.

On to `Cc1cccc2nc(-c3ccc(-c4ccc(NC(=O)CN5CCN(C)CC5)cc4)s3)[nH]c12`, for which the Inhibition is 86%.

`O=C1Nc2ccccc2/C1=N/NC(=S)N1CCOCC1` came in with an Inhibition of 75%.

As to `CCCC(=O)Nc1ccc(OCCCN(Cc2ccccc2F)c2ccc(C#N)c(C(F)(F)F)c2)cc1`, the Inhibition stood at 93%.

In turn, `CCCCn1c(SC(C)C)nc2c(c1=O)C1(CCCCC1)Cc1ccccc1-2` returned an Inhibition of 60%.

As for `O=C(/C=C/c1ccc(Cl)c(Cl)c1)NCCCCCCN1CCCN(C(=O)Nc2ccc(C(F)(F)F)cc2)CC1`, the Inhibition was 25%.

`CC(Cc1ccc(NC(=O)c2ccc(CNCCc3ccccc3)cc2)cc1)NCCc1cccc(Cl)c1.Cl` (stereo not given) displayed an Inhibition of 99%.

As to `Cc1cc(C(=O)Nc2ccc(-c3nc4ccccc4[nH]3)cc2)ccc1[N+](=O)[O-]`, the Inhibition turned out to be 47%.

Take `CCCc1cc(Cc2cnc(N)nc2N)cc(CCC)c1OC.Cl`: the Inhibition amounted to 1%.

As to `Cc1nc2c(s1)c(=O)cc(CCc1cccc(F)c1F)n2CC(=O)N(Cc1ccc(-c2ccc(C(F)(F)F)cc2)cc1)C1CCN(C(C)C)CC1.O=C(O)C(O)C(O)C(=O)O`, the Inhibition stood at 82%.

With `CCc1cc(I)c2c(c1)C(NCCCNc1cc(=O)c3ccccc3[nH]1)CCN2.CS(=O)(=O)O` (stereo not given), the Inhibition is recorded as 32%.

Compound `CC1CN(CCCn2c3ccccc3c3ccc(C(=O)CCCN(C)C)cc32)CC(C)N1.Cl` (stereo not given) returned an Inhibition of 6%.

The compound `CCCN1CCN(c2ccccc2NS(=O)(=O)c2ccc(C(=O)Nc3ccc(Cl)cc3)cc2)CC1.O=C(O)C(F)(F)F` showed an Inhibition of 9%.

Turning to `c1ccc(OCCCCN2CCCCC2)cc1`, the Inhibition was 1%.

Compound `CN1CCN(c2nsc3ccc(-c4ccc(OCCN5CCCC5)cc4)cc23)CC1.O=C(O)C(F)(F)F` gave an Inhibition of 99%.

As to `O=C(Nc1ccc(Cl)cc1)N1CCN(C2CCCCC2)CC1`, the Inhibition is 0%.

Compound `O=C(NCc1ccccc1)NC(CCCN1CCC(Oc2cccc(Cl)c2)CC1)c1ccc(Cl)c(Cl)c1` (stereo not given) returned an Inhibition of 57%.

The compound `COCCNCc1cccc(-c2ccc3c(Nc4cc(O)c(Cl)cc4F)ccnc3c2)c1` registered an Inhibition of 79%.

Compound `Cc1cc(NC(=O)c2cc(S(=O)(=O)N3CCCCC3)ccc2C)no1` returned an Inhibition of 29%.

For the compound `O=C(Nc1ccncc1)c1cc(C(=O)Nc2ccncc2)cc([N+](=O)[O-])c1`, the Inhibition turned out to be 50%.

Compound `Cn1cnc2c(Nc3ccncc3)nc(-c3ccc4c(c3)OCO4)nc21.O=C(O)C(F)(F)F` showed an Inhibition of 2%.

With `Cc1cnc(Nc2ccccc2)nc1N[C@@H](CCCN)C(=O)Nc1ccccc1.O=C(O)C(F)(F)F`, the Inhibition is 0%.

On to `CCC(C)NCCC(c1ccccc1)c1ccccc1O.Cl` (stereo not given), for which the Inhibition is on record as 74%.

`O=C(Nc1cccc(C2=NCCN2)c1)Nc1cccc(C2=NCCN2)c1` [IMIDOCARB] yielded an Inhibition of 99%.

For the compound `CCCCCCN1CCC(NCc2cccc(C#N)c2)CC1.O=C(O)C(F)(F)F`, the Inhibition came out at 9%.

As to `O=C(O[C@@H]1CN[C@H](C#Cc2cc3c(Nc4ccc5c(cnn5Cc5ccccc5)c4)ncnc3s2)C1)N1CCCC1`, the Inhibition is given as 87%.

Compound `CCOc1ccc(-c2cc3nc(C4CCNCC4)c(C(=O)Nc4ccc(C)cc4Cl)cn3n2)cc1.Cl` returned an Inhibition of 22%.

`CC(C)c1cc2c(cc1O)C(Cc1ccccc1Cl)N(C)CC2.Cl` (stereo not given): the Inhibition was 33%.

For another assay, the system named is HepG2. Kind of assay: GSK_TCMDC: Percent inhibition of human HepG2 cell line. Test compounds present at 10uM. It is filed as functional.
As for `CCCNCc1ccc(-c2ccc(CN(Cc3cccs3)C(=O)C3CCN(C)CC3)cc2)nc1.O=C(O)C(F)(F)F`, the Inhibition amounted to 10%.

The compound `CN(c1ccc(NC(=O)Nc2cc(C(F)(F)F)ccc2F)cc1)c1ccnc(NCCN2CCOCC2)n1.O=C(O)C(F)(F)F` yielded an Inhibition of 67%.

Consider `CCCC(CNC(=O)c1cc2c(Cl)cc(Cl)cc2[nH]1)CNc1cc(=O)c2ccccc2[nH]1.O=C(O)C(F)(F)F` (stereo not given), for which the Inhibition worked out at 9%.

As for `CN(Cc1cccc(F)c1)C1CCCN(c2cc(NC(=O)c3ccccc3)ccn2)C1.O=C(O)C(F)(F)F` (stereo not given), the Inhibition came out at 3%.

Compound `Oc1ccc(Cl)cc1Nc1nc(C(F)(F)F)nc2ccccc12` registered an Inhibition of 16%.

On to `COc1ccc(-c2nnc(Sc3ccc(C#N)c([N+](=O)[O-])c3)n2CC(C)C)cc1`, for which the Inhibition came out at 3%.

Compound `CN1CCC(N2CCN(Cc3cccc(-c4cccc(-c5nc6ccccc6[nH]5)c4)c3)CC2)CC1.O=C(O)C(F)(F)F` had an Inhibition of 19%.

On to `COc1ccc(NC(=O)/C=C/c2ccc(Cl)c(Cl)c2)cc1N1CCN(C)CC1`, for which the Inhibition was found to be 23%.

`CCCCC(CC)NC(=O)[C@H]1CNCCN1C(=O)CCCc1ccccc1.O=C(O)C(F)(F)F` (stereo not given in full) returned an Inhibition of 5%.

Compound `CC(C)C[C@@H](NC(=O)NC1CCC(CCN2C3CCC2CC(OC(=O)C(CO)c2ccccc2)C3)CC1)C(O)(c1ccccc1)c1ccccc1` (stereo not given in full) yielded an Inhibition of 21%.

Take `O=C(/C=C/c1ccc(Cl)c(Cl)c1)NC1CCC(CN2CCC(Cc3cc4ccccc4[nH]3)CC2)CC1` (stereo not given): the Inhibition came out at 99%.

`O=C(Nc1ccc(OC2CCN(Cc3ccsc3)C2)c(Cl)c1)c1ccco1.O=C(O)C(F)(F)F` (stereo not given) registered an Inhibition of 0%.

Compound `COc1ccc2ncc(F)c(CCN3CC(O)C(CNCc4ccc5oc(=O)ccc5c4)C3)c2n1.Cl` (stereo not given) returned an Inhibition of 18%.

In the case of `Cc1cccc2nc(-c3ccc(-c4ccc(NC(=O)CN5CCN(C)CC5)cc4)s3)[nH]c12`, the Inhibition came out at 56%.

Compound `O=C1Nc2ccccc2/C1=N/NC(=S)N1CCOCC1` came in with an Inhibition of 51%.

Consider `CCCC(=O)Nc1ccc(OCCCN(Cc2ccccc2F)c2ccc(C#N)c(C(F)(F)F)c2)cc1`, for which the Inhibition is 7%.

`CCCCn1c(SC(C)C)nc2c(c1=O)C1(CCCCC1)Cc1ccccc1-2` showed an Inhibition of 1%.

`O=C(/C=C/c1ccc(Cl)c(Cl)c1)NCCCCCCN1CCCN(C(=O)Nc2ccc(C(F)(F)F)cc2)CC1` showed an Inhibition of 47%.

Consider `CC(Cc1ccc(NC(=O)c2ccc(CNCCc3ccccc3)cc2)cc1)NCCc1cccc(Cl)c1.Cl` (stereo not given), for which the Inhibition stood at 100%.

Regarding `Cc1cc(C(=O)Nc2ccc(-c3nc4ccccc4[nH]3)cc2)ccc1[N+](=O)[O-]`, the Inhibition was 55%.

Turning to `CCCc1cc(Cc2cnc(N)nc2N)cc(CCC)c1OC.Cl`, the Inhibition is recorded as 18%.

As for `Cc1nc2c(s1)c(=O)cc(CCc1cccc(F)c1F)n2CC(=O)N(Cc1ccc(-c2ccc(C(F)(F)F)cc2)cc1)C1CCN(C(C)C)CC1.O=C(O)C(O)C(O)C(=O)O`, the Inhibition is reported as 98%.

`CCc1cc(I)c2c(c1)C(NCCCNc1cc(=O)c3ccccc3[nH]1)CCN2.CS(=O)(=O)O` (stereo not given) came in with an Inhibition of 19%.

On to `CC1CN(CCCn2c3ccccc3c3ccc(C(=O)CCCN(C)C)cc32)CC(C)N1.Cl` (stereo not given), for which the Inhibition was found to be 26%.

The compound `CCCN1CCN(c2ccccc2NS(=O)(=O)c2ccc(C(=O)Nc3ccc(Cl)cc3)cc2)CC1.O=C(O)C(F)(F)F` yielded an Inhibition of 17%.

`c1ccc(OCCCCN2CCCCC2)cc1`: the Inhibition is 2%.

`CN1CCN(c2nsc3ccc(-c4ccc(OCCN5CCCC5)cc4)cc23)CC1.O=C(O)C(F)(F)F` had an Inhibition of 57%.

Compound `O=C(Nc1ccc(Cl)cc1)N1CCN(C2CCCCC2)CC1` yielded an Inhibition of 17%.

As for `O=C(NCc1ccccc1)NC(CCCN1CCC(Oc2cccc(Cl)c2)CC1)c1ccc(Cl)c(Cl)c1` (stereo not given), the Inhibition stood at 15%.

The compound `COCCNCc1cccc(-c2ccc3c(Nc4cc(O)c(Cl)cc4F)ccnc3c2)c1` returned an Inhibition of 0%.

The compound `Cc1cc(NC(=O)c2cc(S(=O)(=O)N3CCCCC3)ccc2C)no1` gave an Inhibition of 0%.

The compound `O=C(Nc1ccncc1)c1cc(C(=O)Nc2ccncc2)cc([N+](=O)[O-])c1` came in with an Inhibition of 1%.

`Cn1cnc2c(Nc3ccncc3)nc(-c3ccc4c(c3)OCO4)nc21.O=C(O)C(F)(F)F` registered an Inhibition of 19%.

`Cc1cnc(Nc2ccccc2)nc1N[C@@H](CCCN)C(=O)Nc1ccccc1.O=C(O)C(F)(F)F` displayed an Inhibition of 0%.

Turning to `CCC(C)NCCC(c1ccccc1)c1ccccc1O.Cl` (stereo not given), the Inhibition is on record as 4%.

In turn, `O=C(Nc1cccc(C2=NCCN2)c1)Nc1cccc(C2=NCCN2)c1` [IMIDOCARB] had an Inhibition of 16%.

Compound `CCCCCCN1CCC(NCc2cccc(C#N)c2)CC1.O=C(O)C(F)(F)F` gave an Inhibition of 5%.

With `O=C(O[C@@H]1CN[C@H](C#Cc2cc3c(Nc4ccc5c(cnn5Cc5ccccc5)c4)ncnc3s2)C1)N1CCCC1`, the Inhibition was found to be 8%.

The compound `CCOc1ccc(-c2cc3nc(C4CCNCC4)c(C(=O)Nc4ccc(C)cc4Cl)cn3n2)cc1.Cl` returned an Inhibition of 63%.

The compound `CC(C)c1cc2c(cc1O)C(Cc1ccccc1Cl)N(C)CC2.Cl` (stereo not given) came in with an Inhibition of 0%.

What is called Inhibition is the drop in the measured response relative to a control, in per cent. Low readings indicate a weak effect, high ones a strong effect.

Source of the values: ChEMBL document CHEMBL1157539, “Thousands of chemical starting points for antimalarial lead identification” (Nature, 2010).
